Reference: PubChem BioAssay (Tox21)
Inconclusive results are not listed. Calls of active or inactive are those of the source. Unless noted, the call rests on the fitted dose curve; in most records, active means well fitted curve in the direction sought with a large enough effect in the repeat runs; inconclusive means weak or mixed curves; inactive means no such curve, though single readings can be large; an effect the other way counts as inactive or inconclusive.

Experiments:
[1] = molecular target: Thyrotropin receptor (Homo sapiens) (UniProt P16473); experiment: qHTS assay to identify small molecule agonists of the thyroid stimulating hormone receptor (TSHR) signaling pathway (AID 1224843; calls by dose curve; further: nearly all actives have a fitted effect of over 45% in size)
How it was run: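 HEK293/TSHR, 800 cells/well; cpd 30 min RT; add cAMP-d2 + anti-cAMP-cryptate, 1 h RT; fluorescence read on plate reader. 15-pt titration, n=3.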

[2] = qHTS assay to identify small molecule agonists of the hypoxia (HIF-1) signaling pathway - cell viability counter screen (AID 1224844; calls by dose curve; further: nearly all actives have a fitted effect of over 50% in size; further: potency means the concentration at half of the fitted maximal effect)
How it was run: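 Cytotoxicity was measured in parallel with the HRE-driven beta-lactamase readout: after 17 hrs of compound exposure at 37C, HRE-bla ME-180 cells received CellTiter-Glo and luminescence was recorded 30 min later.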

[3] = qHTS assay to identify small molecule agonists of H2AX - cell viability counter screen (AID 1224847; calls by dose curve; further: top concentration of the series differs between compounds; nearly all actives have a fitted effect of over 30% in size)
How it was run: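 For this counter screen, overnight-attached CHO-K1 cells received test compounds (15 concentrations, 0.76% DMSO final); 3 hr later at 37C, CellTiter-Glo reagent was added and luminescence recorded after 30 min at room temperature.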

[4] = qHTS assay to identify small molecule agonists of the estrogen related receptor (ERR) signaling pathway from Tox21 library (AID 1224849; calls by dose curve; further: nearly all actives have a fitted effect of over 15% in size); settings: ERR reporter cell line, ONE-Glo luciferase, 18 h; at 92.4 µM (top of the series) unless noted
How it was run: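 Cells carrying the ERR reporter were plated and allowed to settle for 6 h, exposed to library compounds for 18 h at 37 C, then lysed with ONE-Glo and luminescence measured.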

[5] = qHTS RealTime-Glo MT Cell Viability Assay in HepG2 cells - 24 hour (AID 1224867); further: nearly all actives have a fitted effect of over 50% in size; further: potency means the concentration at half of the fitted maximal effect
How it was run: (§1)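 Luminescence read-out: viable HepG2 cells reduce a prosubstrate to a NanoLuc substrate, giving a signal proportional to live cell number. Reads taken at 0, 8, 16, 24, 32 and 40 h of compound exposure at 37 C.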

[6] = qHTS RealTime-Glo MT Cell Viability Assay in HEK293 cells - 32 hour (AID 1224868); further: nearly all actives have a fitted effect of over 50% in size; further: potency means the concentration at half of the fitted maximal effect
How it was run: (§2)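 Nonlytic real-time viability readout: viable cells convert prosubstrate to NanoLuc substrate, giving luminescence proportional to live cell number. HEK293, 600 cells/well, compound added after 5 h, continuous culture at 37 C.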

[7] = A CellTox Green Cytotoxicity Assay to monitor cytotoxicity in HEK293 cells - 0 hour (AID 1224869); further: nearly all actives have a fitted effect of over 50% in size
How it was run: (§3)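 Cells (HEK293, 600/well) and dye reagent are dispensed together. After 5 h at 37 C, 23 nL compound is pinned in. Plates stay at 37 C for 40 h with fluorescence read at 0h, 8h, 16h, 24h, 32h and 40h.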

[8] = qHTS RealTime-Glo MT Cell Viability Assay in HepG2 cells - 40 hour (AID 1224870); further: nearly all actives have a fitted effect of over 50% in size; further: potency means the concentration at half of the fitted maximal effect
How it was run: (§4)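 HepG2 cells (600/well) mixed with RealTime-Glo MT reagent, settled 5 h at 37 C/5% CO2 before compound addition. Nonlytic NanoLuc luminescence from viable-cell prosubstrate reduction read repeatedly during 40 h treatment at 37 C.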

[9] = qHTS RealTime-Glo MT Cell Viability Assay in HEK293 cells - 40 hour (AID 1224874); settings: RealTime-Glo luminescence; max response: stronger effect = lower value; further: nearly all actives have a fitted effect of over 50% in size; further: potency means the concentration at half of the fitted maximal effect
How it was run: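 Real-time viability in HEK293: signal arises when living cells convert a prosubstrate for NanoLuc in the medium, so luminescence tracks viable cell number. Compound (23 nL, DMSO) added 5 h post-seeding; kinetic reads at 0–40 h, 37 C.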

[10] = A CellTox Green Cytotoxicity Assay to monitor cytotoxicity in HEK293 cells - 24 hour (AID 1224875); further: nearly all actives have a fitted effect of over 45% in size
How it was run: as §3

[11] = A CellTox Green Cytotoxicity Assay to monitor cytotoxicity in HepG2 cells - 16 hour (AID 1224876); further: nearly all actives have a fitted effect of over 45% in size
How it was run: (§5)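 Cells and non-lytic dye reagent are dispensed together (600 HepG2 cells/well) and incubated 5 h before DMSO compound transfer. Kinetic fluorescence is then recorded in the same wells during 40 h at 37 C.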

[12] = qHTS RealTime-Glo MT Cell Viability Assay in HepG2 cells - 32 hour (AID 1224877); further: nearly all actives have a fitted effect of over 55% in size; further: potency means the concentration at half of the fitted maximal effect
How it was run: as §1

[13] = qHTS assay to identify small molecule agonists of the hypoxia (HIF-1) signaling pathway (AID 1224846; active means well fitted activation curve with a large enough effect in the signal ratio in the repeat runs, not every such curve was filed as active; the % refers to the signal ratio)
How it was run: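 Compounds from the Tox21 10K library, dissolved in DMSO, are tested for induction of a hypoxia response element–controlled beta-lactamase reporter in ME-180 cells. Exposure lasts 17 hrs at 37C after a 5 hr settling period, followed by CCF4-AM FRET substrate.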

[14] = qHTS assay to identify small molecule antagonists of the estrogen related receptor (ERR) signaling pathway from Tox21 library (AID 1224848); further: nearly all actives have a fitted effect of over 50% in size
How it was run: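 Compounds dissolved in DMSO are pin-transferred onto ERR reporter cells (2,000 per well) that have settled for 6 h at 37 C. Plates then incubate 18 h at 37 C before ONE-Glo luciferase reagent and a luminescence read 30 min later.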

[15] = A CellTox Green Cytotoxicity Assay to monitor cytotoxicity in HEK293 cells - 40 hour (AID 1224871); further: nearly all actives have a fitted effect of over 45% in size
How it was run: as §3

[16] = qHTS RealTime-Glo MT Cell Viability Assay in HEK293 cells - 16 hour (AID 1224872)
How it was run: as §2

[17] = qHTS RealTime-Glo MT Cell Viability Assay in HepG2 cells - 8 hour (AID 1224873); further: nearly all actives have a fitted effect of over 55% in size
How it was run: as §4

[18] = A CellTox Green Cytotoxicity Assay to monitor cytotoxicity in HepG2 cells - 24 hour (AID 1224878); further: nearly all actives have a fitted effect of over 45% in size; further: potency means the concentration at half of the fitted maximal effect
How it was run: as §5

[19] = A CellTox Green Cytotoxicity Assay to monitor cytotoxicity in HepG2 cells - 40 hour (AID 1224879); further: nearly all actives have a fitted effect of over 40% in size; further: potency means the concentration at half of the fitted maximal effect
How it was run: as §5

[20] = qHTS assay to identify small molecule agonists of H2AX (AID 1224845; active means well fitted activation curve with a large enough effect in the signal ratio in the repeat runs, not every such curve was filed as active; the % refers to the signal ratio)
How it was run: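 Wild-type CHO-K1 cells, plated overnight, exposed 3hr at 37C to 15 concentrations (0.76% DMSO final). Lysed, then HTRF anti-pH2AX (S139) cryptate and anti-H2AX-d2 antibodies, 24 hr room temperature; 665/620 nm emission read.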
On the % scale 0 is the no-effect control and ±100 the full control effect.

Chain of Thyrotropin receptor (Homo sapiens) (P16473 whole entry, looked up): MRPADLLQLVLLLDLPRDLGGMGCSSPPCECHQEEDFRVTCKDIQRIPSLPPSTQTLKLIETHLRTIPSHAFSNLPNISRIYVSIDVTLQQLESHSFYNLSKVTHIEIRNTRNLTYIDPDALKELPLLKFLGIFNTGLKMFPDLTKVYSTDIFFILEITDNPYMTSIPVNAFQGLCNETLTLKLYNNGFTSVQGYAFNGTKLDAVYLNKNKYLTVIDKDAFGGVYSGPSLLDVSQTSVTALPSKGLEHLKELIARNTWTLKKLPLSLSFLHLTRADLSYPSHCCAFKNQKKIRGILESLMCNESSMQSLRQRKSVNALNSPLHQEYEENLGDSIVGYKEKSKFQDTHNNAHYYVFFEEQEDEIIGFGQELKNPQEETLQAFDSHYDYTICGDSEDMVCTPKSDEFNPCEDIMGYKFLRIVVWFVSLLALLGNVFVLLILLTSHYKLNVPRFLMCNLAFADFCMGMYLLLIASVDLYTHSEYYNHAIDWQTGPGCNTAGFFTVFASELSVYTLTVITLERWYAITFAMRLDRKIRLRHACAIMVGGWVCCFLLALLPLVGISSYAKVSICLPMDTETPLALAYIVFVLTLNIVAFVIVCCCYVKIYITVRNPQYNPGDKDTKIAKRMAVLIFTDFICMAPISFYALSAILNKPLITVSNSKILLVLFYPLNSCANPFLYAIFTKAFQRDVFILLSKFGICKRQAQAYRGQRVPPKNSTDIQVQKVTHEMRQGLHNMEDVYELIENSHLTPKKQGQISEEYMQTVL

CC(=O)Oc1ccc2c(c1)CC[C@@H]1[C@@H]2CC[C@]2(C)[C@@H](O)CC[C@@H]12
active: Potency [6] 9.52 µM | Potency [9] 16.9 µM
inactive: Potency [1] | Potency [2] | Potency [3] | activity change, positive = activation [4] -29.3% [at 42.5 µM] | Potency [5] | Potency [7] | Potency [8] | Potency [10] | Potency [11] | Potency [12]

Cc1nc2ccccc2s1
inactive: Potency [1] | Potency [2] | outcome [13] | Potency [3] | Potency [14] | activity change, positive = activation [4] 1.14% | Potency [5] | Potency [8] | Potency [15] | Potency [16] | Potency [17] | max response [9] 2.93% | Potency [10] | Potency [11] | Potency [12] | Potency [18] | Potency [19]

Cc1c(C(=O)NN2CCCCC2)nn(-c2ccc(Cl)cc2Cl)c1-c1ccc(Cl)cc1
inactive: Potency [1] | Potency [3] | Potency [5] | Potency [7] | Potency [8] | Potency [15] | Potency [17] | Potency [10] | Potency [11] | Potency [12] | Potency [18] | Potency [19]
active: Potency [2] 21.3 µM

Cc1cc(S(=O)(=O)O)ccc1N=Nc1c(O)ccc2ccccc12
inactive: Potency [1] | Potency [2] | outcome [13] | Potency [14] | activity change, positive = activation [4] -1.94% | Potency [5] | Potency [7] | Potency [8] | Potency [16] | max response [9] -12.7% | Potency [10] | Potency [11] | Potency [12] | Potency [18] | Potency [19]

CCCCCCCCCCCC[N+](C)(C)CC(=O)[O-]
inactive: Potency [1] | Potency [2] | Potency [20] | Potency [5] | Potency [6] | Potency [7] | Potency [8] | Potency [16] | Potency [17] | max response [9] -3.41% | Potency [12]

CCN(Cc1cccc(S(=O)(=O)O)c1)c1ccc(C(=C2C=CC(=[N+](CC)Cc3cccc(S(=O)(=O)[O-])c3)C=C2)c2ccccc2)cc1
inactive: Potency [1] | Potency [2] | Potency [3] | Potency [14] | activity change, positive = activation [4] 1.85% [at 42.5 µM] | Potency [5] | Potency [7] | Potency [8] | Potency [15] | Potency [16] | Potency [10] | Potency [11] | Potency [12] | Potency [18] | Potency [19]

CCCCOC(=O)CCS
inactive: Potency [1] | Potency [2] | Potency [3] | Potency [5] | Potency [6] | Potency [7] | Potency [8] | Potency [15] | Potency [16] | Potency [17] | max response [9] 5.96% | Potency [10] | Potency [11] | Potency [12] | Potency [18] | Potency [19]

CCCCCCCCCCCC(=O)[O][Sn]([CH2]CCC)([CH2]CCC)[O]C(=O)CCCCCCCCCCC
inactive: Potency [1] | Potency [2] | Potency [3] | Potency [14] | activity change, positive = activation [4] -11.3% [at 42.5 µM] | Potency [7] | Potency [17] | Potency [10] | Potency [11]
active: Potency [5] 19 µM | Potency [6] 7.56 µM | Potency [8] 19 µM | Potency [12] 19 µM | Potency [18] 19 µM | Potency [19] 16.9 µM
